Reference: PubChem BioAssay (Tox21)
Results filed as inconclusive are left out. The source made the active and inactive calls. Unless noted, calls follow the shape of the dose curve; as a rule, active = well fitted curve in the direction sought with a large enough effect in the repeat runs; inconclusive = weak or mixed curves; inactive = no such curve, though single readings can be large; an effect the other way counts as inactive or inconclusive.

Columns and labels:
[1] = qHTS assay for small molecule agonists of the p53 signaling pathway (AID 651631; calls by dose curve; also: nearly all actives have a fitted effect of over 15% in size)
Method in brief: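 HCT-116 cells carrying a beta-lactamase reporter under p53 response elements were dosed with compound for 16 h at 37 °C. LiveBLAzer B/G FRET substrate was then added for 2 h at room temperature, and fluorescence intensity was read to detect pathway agonism.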

[2] = qHTS assay for small molecules that induce genotoxicity in human embryonic kidney cells expressing luciferase-tagged ATAD5 (AID 651632); also: nearly all actives have a fitted effect of over 15% in size
Method in brief: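 Genotoxicity read-out via ATAD5-luciferase: HEK293T cells, 16 hr compound incubation at 37C, Amplite detection.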

[3] = qHTS assay for small molecule agonists of the p53 signaling pathway - cell viability (AID 651633; calls by dose curve;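 also: p53RE-bla HCT reporter cells with a stable beta-lactamase p53 reporter; series mostly up to about 83 µM; nearly all actives have a fitted effect of over 30% in size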)
Method in brief: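 p53RE-bla cells, seeded at 4,000 per well and rested 5 h at 37 C/5% CO2, received compounds in DMSO for 16 h at 37 C. CellTiter-Glo was then added, and luminescence was read after 30 min at room temperature to gauge cytotoxicity.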

[4] = qHTS assay for small molecule disruptors of the mitochondrial membrane potential (AID 720635)
Method in brief: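 HepG2 cells (2,000/well) attached overnight at 37C, then took compound for 1 hr at 37C, 5% CO2. Mito-MPS dye was added for 30 min; fluorescence was read at 490/535 nm (monomers) and 540/590 nm (aggregates).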

[5] = qHTS assay to test for compound auto fluorescence at 590 nm (red) in HepG2 cells (AID 720674)
Method in brief: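 Intrinsic compound fluorescence in the red window (Ex/Em 540/590 nm) is measured in attached HepG2 cells exposed for 1 hr, DMSO vehicle as baseline, benchmarked to Rose Bengal sodium.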

[6] = qHTS assay to test for compound auto fluorescence at 535 nm (green) in HepG2 cells (AID 720675)
[7] = qHTS assay to test for compound auto fluorescence at 460 nm (blue) in HEK293 cells (AID 720678)
Method in brief: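 Cells were seeded and left to adhere for 4-5 hr at 37C. Compounds were then pin-transferred. After an overnight incubation at 37C under 5% CO2, intrinsic fluorescence at 405/460 nm was measured and referenced to triamterene.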

[8] = qHTS assay to test for compound auto fluorescence at 590 nm (red) in HEK293 cells (AID 720679)
Method in brief: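 Each well held 2,000 HEK293 cells in medium containing 10% dialyzed FBS. Following 4-5 hr attachment at 37C, 23 nL test compound or DMSO was added; plates sat overnight, and red fluorescence (540/590nm) was recorded.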

[9] = qHTS assay to test for compound auto fluorescence at 535 nm (green) in HEK293 cells (AID 720680)
[10] = qHTS assay to test for compound auto fluorescence at 460 nm (blue) in HEK293 cell free culture (AID 720681)
Method in brief: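 Test compounds were pinned into cell-free culture medium (DMEM with 10% FBS) and fluorescence was read directly at Ex/Em 405/460 nm. Signals were expressed as fluorescence equivalents of triamterene, with DMSO vehicle as control.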

[11] = qHTS assay to test for compound auto fluorescence at 535 nm (green) in HEK293 cell free culture (AID 720682)
Method in brief: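 Green-label autofluorescence (485 nm excitation, 535 nm emission) measured on compound added to cell-free culture medium (DMEM, 10% FBS). Output is expressed relative to fluorescein.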

[12] = qHTS assay to test for compound auto fluorescence at 590 nm (red) in HEK293 cell free culture (AID 720683)
Method in brief: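 Tox21 10K library compounds were pinned into cell-free DMEM with 10% FBS and fluorescence was read at excitation 540 nm. Activity is expressed as Rose Bengal sodium equivalency.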

[13] = qHTS assay to test for compound auto fluorescence at 590 nm (red) in HepG2 cell free culture (AID 720684)
Method in brief: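 Measured in medium alone (MEM containing 10% FBS) following pintool addition of compound; emission at 590 nm with 540 nm excitation, referenced to Rose Bengal sodium.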

[14] = qHTS assay to test for compound auto fluorescence at 460 nm (blue) in HepG2 cell free culture (AID 720685)
Method in brief: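 Compound (23 nL) or DMSO pinned into cell-free MEM with 10% FBS; blue fluorescence read at 405/460 nm excitation/emission, expressed as auto-fluorescence equivalency to triamterene.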

[15] = qHTS assay to test for compound auto fluorescence at 535 nm (green) in HepG2 cell free culture (AID 720686)
[16] = qHTS assay to test for compound auto fluorescence at 460 nm (blue) in HepG2 cells (AID 720687)
Method in brief: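 Cells (2,000/well in MEM with 10% FBS) attached overnight at 37 C, then were exposed to compound or DMSO for 1 hr at 37 C, 5% CO2. Fluorescence read at Ex/Em 405/460 nm, expressed as triamterene-equivalent signal.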

[17] = molecular target: Glucocorticoid receptor (Homo sapiens) (UniProt P04150); assay: qHTS assay to identify small molecule agonists of the glucocorticoid receptor (GR) signaling pathway (AID 720691; active = well fitted activation curve with a large enough effect in the signal ratio in the repeat runs, not every such curve was filed as active; the % refers to the signal ratio)
Glucocorticoid receptor (Homo sapiens), sequence (P04150 whole entry, looked up): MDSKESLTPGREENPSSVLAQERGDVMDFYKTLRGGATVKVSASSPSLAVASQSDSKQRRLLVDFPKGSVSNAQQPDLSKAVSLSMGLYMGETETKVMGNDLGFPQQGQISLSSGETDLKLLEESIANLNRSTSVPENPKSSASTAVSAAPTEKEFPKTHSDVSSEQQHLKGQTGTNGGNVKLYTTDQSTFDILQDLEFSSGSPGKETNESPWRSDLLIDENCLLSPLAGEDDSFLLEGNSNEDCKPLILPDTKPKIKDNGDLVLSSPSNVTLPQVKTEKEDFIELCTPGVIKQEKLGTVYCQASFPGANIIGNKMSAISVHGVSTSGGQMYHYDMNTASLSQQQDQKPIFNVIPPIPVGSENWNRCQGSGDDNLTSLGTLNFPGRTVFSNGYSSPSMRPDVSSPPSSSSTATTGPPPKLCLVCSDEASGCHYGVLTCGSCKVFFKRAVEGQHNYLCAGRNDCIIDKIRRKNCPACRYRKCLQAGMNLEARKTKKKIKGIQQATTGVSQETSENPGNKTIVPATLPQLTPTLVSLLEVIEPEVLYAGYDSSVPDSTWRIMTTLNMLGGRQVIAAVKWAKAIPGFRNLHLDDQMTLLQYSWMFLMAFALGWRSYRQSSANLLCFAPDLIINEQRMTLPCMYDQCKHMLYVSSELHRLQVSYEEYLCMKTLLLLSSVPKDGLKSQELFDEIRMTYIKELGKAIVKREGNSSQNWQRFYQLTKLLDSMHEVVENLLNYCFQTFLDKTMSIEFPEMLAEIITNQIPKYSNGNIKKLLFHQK
Method in brief: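 Beta-lactamase reporter activity, read as fluorescence intensity, was measured in GR-bla HeLa cells exposed to compounds for 18 h at 37 C and then loaded with LiveBLAzer B/G FRET substrate for 2 h at room temperature.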

[18] = molecular target: Glucocorticoid receptor (Homo sapiens) (UniProt P04150); assay: qHTS assay to identify small molecule antagonists of the glucocorticoid receptor (GR) signaling pathway (AID 720692; active = well fitted inhibition curve with a large enough effect in the signal ratio in the repeat runs, not every such curve was filed as active; the % refers to the signal ratio)
Method in brief: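 Fluorescence from cleaved LiveBLAzer B/G FRET substrate reports GRE-driven beta-lactamase in HeLa cells; compounds are tested against 5 nM dexamethasone (final) over 18 h at 37 C, substrate incubation 2 h at room temperature.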

[19] = qHTS assay for small molecule disruptors of the mitochondrial membrane potential - cell viability (AID 720634; calls by dose curve;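 also: human HepG2 liver cancer cells; series mostly up to about 83 µM; nearly all actives have a fitted effect of over 20% in size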)
Method in brief: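 Human hepatoma HepG2 cells were treated for 1 hr with test chemicals, then given m-MPI dye and CellTiter-Glo. Cell viability reflects luminescence proportional to cellular ATP.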

[20] = qHTS assay for small molecules that induce genotoxicity in human embryonic kidney cells expressing luciferase-tagged ATAD5 - cell viability (AID 651634; calls by dose curve; also: nearly all actives have a fitted effect of over 25% in size)
Method in brief: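 Live-cell protease activity (CellTiter-Fluor, fluorescence) indicates viability. HEK293T cells with luciferase-tagged ATAD5; 15.5 hr compound treatment at 37C.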

Measured: Potency

C=C[Si](C)(C)O[Si](C)(C)C=C
not listed: [19] | [20]
inactive: all other assays above

CC1=NN(c2ccc(S(=O)(=O)O)cc2)C(=O)C1N=Nc1ccccc1 (centres undefined)
not listed: [4] | [9] | [20]
inactive: all other assays above

CCOC(=O)OCC/C(SC(=O)OCC)=C(\C)N(C=O)Cc1cnc(C)nc1N
not listed: [20]
inactive: all other assays above

CC(C)=CC(C)(C)C
not listed: [4] | [17] | [18] | [19] | [20]
inactive: all other assays above

Nc1c(NC/C=C\COc2cc(CN3CCCCC3)ccn2)c(=O)c1=O
not listed: [17] | [20]
inactive: all other assays above

CCCCCC1Nc2cc(C(F)(F)F)c(S(N)(=O)=O)cc2S(=O)(=O)N1 (centres undefined)
not listed: [20]
inactive: all other assays above

CC(=O)OC(C(=O)c1ccccc1)c1ccccc1 (centres undefined)
not listed: [4] | [17] | [18] | [20]
inactive: all other assays above

NC(=O)NNC(N)=O
not listed: [4] | [9] | [20]
inactive: all other assays above

CC(=O)c1ccc2c(c1)CCCC2
not listed: [17] | [20]
inactive: all other assays above

CN(C)CCOCCN(C)CCO
not listed: [4] | [9] | [19] | [20]
inactive: all other assays above

O=C1OC(=O)c2cc(Oc3ccc4c(c3)C(=O)OC4=O)ccc21
not listed: [17] | [18] | [19] | [20]
inactive: all other assays above

CC(C)c1ccccc1O
not listed: [4] | [9] | [19]
inactive: all other assays above

C=C(C)C(=O)OC
not listed: [2] | [18]
inactive: all other assays above

CCC(=O)c1ccc(O)cc1
not listed: [4] | [17] | [19]
inactive: all other assays above

CC(C)COC(=O)CC(C(=O)OCC(C)C)S(=O)(=O)O (centres undefined)
not listed: [4] | [19]
inactive: all other assays above
